# Results: ChEMBL document CHEMBL3988442, “University of Dundee, Small-Polar-MMV Screening Library” (2021)
# For some of these results: Measured potencies and affinities stand elsewhere.
# How the values were obtained:
# Design in all cases: scale not given: direction of the effect not stated beside the values
# [1] = target: Protein translocase subunit SecA (Escherichia coli (strain K12)) (UniProt P10408); assay: Assay to Identify E. coli SecA ATPase Inhibitors; assay type: functional; settings: 30 µM
# Chain of Protein translocase subunit SecA (Escherichia coli (strain K12)) (P10408 whole entry): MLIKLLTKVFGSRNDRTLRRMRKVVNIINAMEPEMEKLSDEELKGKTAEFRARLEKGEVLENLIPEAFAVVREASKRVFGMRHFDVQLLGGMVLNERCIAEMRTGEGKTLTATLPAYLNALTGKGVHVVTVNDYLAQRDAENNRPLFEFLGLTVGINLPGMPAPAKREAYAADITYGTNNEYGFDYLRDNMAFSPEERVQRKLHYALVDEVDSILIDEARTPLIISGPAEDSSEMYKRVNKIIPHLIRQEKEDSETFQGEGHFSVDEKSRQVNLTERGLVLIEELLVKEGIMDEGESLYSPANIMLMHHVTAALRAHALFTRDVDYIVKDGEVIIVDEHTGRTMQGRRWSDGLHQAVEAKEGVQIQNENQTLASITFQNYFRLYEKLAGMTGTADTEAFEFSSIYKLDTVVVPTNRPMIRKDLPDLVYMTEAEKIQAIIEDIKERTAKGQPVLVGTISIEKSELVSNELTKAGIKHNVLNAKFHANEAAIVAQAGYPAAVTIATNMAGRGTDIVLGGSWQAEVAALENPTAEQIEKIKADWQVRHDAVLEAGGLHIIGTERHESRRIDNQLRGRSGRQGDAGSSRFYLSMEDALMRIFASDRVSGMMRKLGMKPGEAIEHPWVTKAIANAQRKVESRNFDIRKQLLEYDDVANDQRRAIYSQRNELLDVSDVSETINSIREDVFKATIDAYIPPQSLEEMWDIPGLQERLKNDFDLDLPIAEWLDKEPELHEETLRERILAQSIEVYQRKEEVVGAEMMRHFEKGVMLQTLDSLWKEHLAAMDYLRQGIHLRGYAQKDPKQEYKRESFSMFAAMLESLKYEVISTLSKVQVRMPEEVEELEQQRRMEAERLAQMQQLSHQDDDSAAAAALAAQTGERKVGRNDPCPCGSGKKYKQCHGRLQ
# [2] = target: T1, Ubiquitin-activating enzyme e1, putative (Leishmania donovani (strain BPK282A1)) (UniProt E9BSI1); assay: Leishmania donovani Ubiquitin Activating Enzyme (LdE1); assay type: functional; settings: 30 µM
# T1 sequence (whole entry): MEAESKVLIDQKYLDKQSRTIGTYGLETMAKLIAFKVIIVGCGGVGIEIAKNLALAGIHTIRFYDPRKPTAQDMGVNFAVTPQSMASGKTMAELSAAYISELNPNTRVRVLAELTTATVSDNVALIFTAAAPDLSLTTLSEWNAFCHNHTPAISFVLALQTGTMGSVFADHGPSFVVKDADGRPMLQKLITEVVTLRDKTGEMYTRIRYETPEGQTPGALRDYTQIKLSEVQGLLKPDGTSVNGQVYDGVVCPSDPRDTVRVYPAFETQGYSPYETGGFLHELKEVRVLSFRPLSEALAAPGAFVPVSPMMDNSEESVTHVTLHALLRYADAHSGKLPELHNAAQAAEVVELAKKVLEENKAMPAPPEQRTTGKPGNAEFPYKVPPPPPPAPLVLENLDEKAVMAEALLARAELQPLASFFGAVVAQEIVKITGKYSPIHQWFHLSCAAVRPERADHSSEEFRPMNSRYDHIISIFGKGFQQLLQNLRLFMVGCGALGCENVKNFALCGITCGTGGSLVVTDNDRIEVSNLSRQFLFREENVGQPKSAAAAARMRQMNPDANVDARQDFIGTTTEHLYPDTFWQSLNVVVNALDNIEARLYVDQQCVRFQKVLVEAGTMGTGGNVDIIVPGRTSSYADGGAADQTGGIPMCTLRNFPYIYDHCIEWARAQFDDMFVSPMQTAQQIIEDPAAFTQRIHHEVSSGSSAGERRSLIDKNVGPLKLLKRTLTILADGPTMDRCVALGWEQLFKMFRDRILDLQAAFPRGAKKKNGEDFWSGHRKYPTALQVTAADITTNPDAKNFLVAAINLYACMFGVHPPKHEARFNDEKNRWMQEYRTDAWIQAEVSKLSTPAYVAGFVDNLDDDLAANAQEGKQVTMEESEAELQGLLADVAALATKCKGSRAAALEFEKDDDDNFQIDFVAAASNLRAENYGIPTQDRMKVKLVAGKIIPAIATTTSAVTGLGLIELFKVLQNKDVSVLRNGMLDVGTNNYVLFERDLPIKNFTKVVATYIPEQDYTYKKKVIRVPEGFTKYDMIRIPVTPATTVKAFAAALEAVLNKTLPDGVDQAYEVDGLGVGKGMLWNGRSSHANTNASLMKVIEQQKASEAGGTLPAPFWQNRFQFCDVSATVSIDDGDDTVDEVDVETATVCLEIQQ
# [3] = target: AMP-activated protein kinase, AMPK (Homo sapiens) (UniProt P54646+O43741+P54619+Q9UGJ0+Q9Y478+Q13131+Q9UGI9); assay: AMP-dependent Kinase enzyme assay. An in vitro enzyme assay that detects ADP turnover that is directly proportional to AMPK activity. This uses naive AMPK that is activated during the assay with MK-8722; assay type: functional; settings: 30 µM
# [4] = target: Sialic acid-binding Ig-like lectin 9 (Homo sapiens) (UniProt Q9Y336); assay: Hs-Siglec9 ALPHAscreen SOP 20170721; settings: 10 µM
# Chain of Sialic acid-binding Ig-like lectin 9 (Homo sapiens) (Q9Y336 whole entry): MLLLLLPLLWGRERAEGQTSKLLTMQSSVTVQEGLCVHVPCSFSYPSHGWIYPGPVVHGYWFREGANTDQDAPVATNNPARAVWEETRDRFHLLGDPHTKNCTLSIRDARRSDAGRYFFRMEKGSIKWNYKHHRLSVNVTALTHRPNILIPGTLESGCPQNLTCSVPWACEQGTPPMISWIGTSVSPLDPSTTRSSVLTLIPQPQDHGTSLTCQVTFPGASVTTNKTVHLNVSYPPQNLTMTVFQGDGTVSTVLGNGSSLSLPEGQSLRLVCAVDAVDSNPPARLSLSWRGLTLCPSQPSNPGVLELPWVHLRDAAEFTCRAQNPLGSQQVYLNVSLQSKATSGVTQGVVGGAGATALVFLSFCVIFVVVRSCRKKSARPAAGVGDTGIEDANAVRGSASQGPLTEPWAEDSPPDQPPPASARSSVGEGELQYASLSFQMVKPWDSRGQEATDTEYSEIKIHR
# Trypanosoma cruzi = assay: Trypanosoma cruzi phosphomannomutase and mannose-1-phosphate guanylyltransferase assay; assay type: functional; settings: 10 µM
# [5] = target: T2, Arginase-2, mitochondrial (Homo sapiens) (UniProt P78540); assay: in vitro enzyme assay to detect the production of urea directly proportional to the activity of Arginase II; assay type: functional; settings: 33.3 µM; further: in the data most compounds retested in dose-response had high values
# T2 sequence (whole entry): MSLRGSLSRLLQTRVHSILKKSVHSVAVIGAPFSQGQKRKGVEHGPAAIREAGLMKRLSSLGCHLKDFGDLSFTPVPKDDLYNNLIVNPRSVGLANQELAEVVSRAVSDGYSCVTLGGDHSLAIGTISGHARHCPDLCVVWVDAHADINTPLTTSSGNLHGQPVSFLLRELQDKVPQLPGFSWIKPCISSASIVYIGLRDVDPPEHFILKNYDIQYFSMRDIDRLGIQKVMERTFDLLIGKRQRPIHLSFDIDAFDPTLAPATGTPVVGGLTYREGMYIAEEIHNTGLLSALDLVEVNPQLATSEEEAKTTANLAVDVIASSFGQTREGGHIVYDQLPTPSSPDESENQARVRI
# [6] = target: T3, Proteasome subunit beta (Trypanosoma cruzi) (UniProt O96673); assay: Trypanosoma cruzi proteasome chymotrypsin-like activity (TcProtChymo) assay.; further: in the data most compounds retested in dose-response had high values; assay type: functional; settings: 9.37 µM
# T3 sequence (whole entry): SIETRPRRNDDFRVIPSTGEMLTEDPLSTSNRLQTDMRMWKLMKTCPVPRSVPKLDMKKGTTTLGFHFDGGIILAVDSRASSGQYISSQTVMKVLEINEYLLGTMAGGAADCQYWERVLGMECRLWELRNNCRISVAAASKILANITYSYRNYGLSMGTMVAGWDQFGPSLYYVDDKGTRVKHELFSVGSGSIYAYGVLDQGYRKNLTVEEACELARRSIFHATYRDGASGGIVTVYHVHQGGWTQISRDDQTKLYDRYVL
# Homo sapiens = species: Homo sapiens; assay: To identify inhibition of the IFN signalling (Jak-Stat) pathway via expression of an eGFP reporter gene under the control of an IFN-stimulated response element (ISRE) containing MxA promoter.; assay type: functional; settings: 30 µM
# [7] = target: T4, Tyrosyl-tRNA synthetase, putative (Trypanosoma cruzi (strain CL Brener)) (UniProt Q4DSP6); assay: Trypanosoma cruzi tyrosyl tRNA synthetase (TcYRS) _High Tyrosine SOP; assay type: functional; settings: 30 µM; further: in the data most compounds retested in dose-response had high values
# T4 sequence (whole entry): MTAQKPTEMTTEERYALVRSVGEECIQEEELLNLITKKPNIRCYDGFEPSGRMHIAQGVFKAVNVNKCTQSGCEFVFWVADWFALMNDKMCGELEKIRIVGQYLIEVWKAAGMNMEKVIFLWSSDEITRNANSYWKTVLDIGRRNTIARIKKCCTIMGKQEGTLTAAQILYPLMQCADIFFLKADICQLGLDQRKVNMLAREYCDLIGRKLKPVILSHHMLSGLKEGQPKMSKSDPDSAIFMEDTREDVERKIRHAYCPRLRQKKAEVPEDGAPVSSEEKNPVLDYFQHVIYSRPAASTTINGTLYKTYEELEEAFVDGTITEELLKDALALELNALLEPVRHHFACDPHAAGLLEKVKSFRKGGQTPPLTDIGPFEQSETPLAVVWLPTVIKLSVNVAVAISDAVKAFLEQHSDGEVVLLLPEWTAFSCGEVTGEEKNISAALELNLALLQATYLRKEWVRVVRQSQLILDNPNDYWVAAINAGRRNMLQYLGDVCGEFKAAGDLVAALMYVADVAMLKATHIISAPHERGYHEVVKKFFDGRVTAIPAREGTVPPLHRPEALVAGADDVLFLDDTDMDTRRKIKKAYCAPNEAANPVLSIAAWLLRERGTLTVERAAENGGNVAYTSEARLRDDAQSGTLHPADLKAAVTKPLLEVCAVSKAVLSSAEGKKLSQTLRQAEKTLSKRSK
# [8] = target: T4, Tyrosyl-tRNA synthetase, putative (Trypanosoma cruzi (strain CL Brener)); assay: Trypanosoma cruzi tyrosyl tRNA synthetase (TcYRS) SOP; assay type: functional; settings: 30 µM
# [9] = target: Chromo domain-containing protein 1 (Saccharomyces cerevisiae (strain ATCC 204508 / S288c) (Baker's yeast)) (UniProt P32657); assay: ScCHD-1 Enzyme Inhibition Assay; assay type: functional; settings: 30 µM; further: in the data most compounds retested in dose-response had high values
# Chain of Chromo domain-containing protein 1 (Saccharomyces cerevisiae (strain ATCC 204508 / S288c) (Baker's yeast)) (P32657 whole entry, the tested form may be a part): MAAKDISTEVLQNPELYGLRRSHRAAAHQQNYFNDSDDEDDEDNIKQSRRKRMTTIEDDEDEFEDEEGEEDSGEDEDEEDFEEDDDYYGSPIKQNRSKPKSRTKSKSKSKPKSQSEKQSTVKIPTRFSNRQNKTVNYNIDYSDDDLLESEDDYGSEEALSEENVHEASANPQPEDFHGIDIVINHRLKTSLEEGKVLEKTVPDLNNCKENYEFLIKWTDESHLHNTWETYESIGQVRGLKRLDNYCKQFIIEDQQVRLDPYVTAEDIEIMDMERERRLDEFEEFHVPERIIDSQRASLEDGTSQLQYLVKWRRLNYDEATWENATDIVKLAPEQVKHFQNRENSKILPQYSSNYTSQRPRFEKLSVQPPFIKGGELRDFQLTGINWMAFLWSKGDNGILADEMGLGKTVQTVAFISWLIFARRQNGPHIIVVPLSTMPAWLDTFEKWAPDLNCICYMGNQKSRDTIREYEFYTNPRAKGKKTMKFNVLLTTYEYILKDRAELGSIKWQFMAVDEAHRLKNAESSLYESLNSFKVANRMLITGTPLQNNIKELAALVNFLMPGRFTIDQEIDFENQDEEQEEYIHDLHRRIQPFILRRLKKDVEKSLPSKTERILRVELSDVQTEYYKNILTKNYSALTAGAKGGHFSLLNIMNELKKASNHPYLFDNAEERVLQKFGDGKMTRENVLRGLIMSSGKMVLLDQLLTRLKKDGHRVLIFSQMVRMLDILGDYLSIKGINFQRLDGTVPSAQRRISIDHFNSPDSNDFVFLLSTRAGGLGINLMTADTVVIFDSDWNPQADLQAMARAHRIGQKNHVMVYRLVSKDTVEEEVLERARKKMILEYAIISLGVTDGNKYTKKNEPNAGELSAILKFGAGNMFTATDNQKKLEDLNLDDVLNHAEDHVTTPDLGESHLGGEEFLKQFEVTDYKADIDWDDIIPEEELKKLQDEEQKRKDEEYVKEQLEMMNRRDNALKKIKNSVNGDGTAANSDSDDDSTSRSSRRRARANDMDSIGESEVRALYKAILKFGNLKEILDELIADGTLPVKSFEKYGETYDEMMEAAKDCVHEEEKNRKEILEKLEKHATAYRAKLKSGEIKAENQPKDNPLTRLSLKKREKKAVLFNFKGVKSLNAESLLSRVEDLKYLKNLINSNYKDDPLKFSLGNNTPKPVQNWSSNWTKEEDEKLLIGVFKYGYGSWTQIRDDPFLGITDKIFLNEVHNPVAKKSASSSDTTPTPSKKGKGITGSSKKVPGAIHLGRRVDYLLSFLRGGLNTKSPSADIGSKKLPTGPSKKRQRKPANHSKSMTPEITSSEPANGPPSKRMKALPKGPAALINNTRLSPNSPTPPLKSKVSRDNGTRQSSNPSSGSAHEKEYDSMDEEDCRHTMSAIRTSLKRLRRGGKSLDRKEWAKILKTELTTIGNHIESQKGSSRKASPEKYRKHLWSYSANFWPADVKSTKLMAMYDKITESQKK
SMILES,Percent Effect [1] [%],Percent Effect [2] [%],Percent Effect [3] [%],Percent Effect [4] [%],Percent Effect (Trypanosoma cruzi) [%],Percent Effect [5] [%],Percent Effect [6] [%],Percent Effect (Homo sapiens) [%],Percent Effect [7] [%],Percent Effect [8] [%],Percent Effect [9] [%]
Cc1nc(C2CCCN(C(=O)c3ccc(Cn4cccn4)o3)C2)no1 (stereo unspecified),0.739,-5.2,2.21,1.09,-2.43,5.34,-4.9,10.9,3.88,0,0.66
CCOC(CC)C(=O)NCCC(=O)N1CCN(c2ccccn2)CC1 (stereo unspecified),-3.95,2.63,4.4,4.32,3.99,-8.28,6.23,-5.03,2.13,5.2,0.201
CC(=O)NCC1CCN(CC2CCOc3ccccc3C2)CC1 (stereo unspecified),-1.44,15.3,-4.21,14,1.85,9.27,13.2,-5.31,4.21,15.4,-2.81
Fc1ccc(CNCC2OCCc3cn(CC4CC4)nc32)cc1 (stereo unspecified),-3.44,0,12.4,6.39,2.05,-4.78,12.4,9.33,3.24,7.69,8.43
COc1c(CNCC(O)c2cccc(F)c2)c(C(C)C)nn1C (stereo unspecified),2.75,10.4,-6.14,-13.3,-4.6,-0.21,18.7,5.92,9.52,14.1,-15.9
O=C(NCCc1ccccn1)NC1CCN(c2ncccn2)CC1,-2.63,16.4,1.28,3.94,-1.59,2,12.9,-1.99,9.38,23.5,-4.07
CCOc1ccc(N(CC(=O)c2ccccc2)C2=NCCCCC2)cc1,-1.17,-10.5,6.97,2.61,3.21,-2.37,8.72,-7.49,-1.06,-10.4,4.46
CCc1cccc(OCC(=O)N2CCCC(n3cncn3)C2)c1 (stereo unspecified),-5.42,13.5,1.85,-1.09,-5.57,2,13,14.3,5.42,11.1,-4.63
COCC(=O)NC1CC2(CCN(Cc3ccco3)CC2)c2ccccc21 (stereo unspecified),-1.45,2.7,-1.83,3.44,-7.92,2.23,24.2,4.53,2.16,5.13,-3.97
O=C(C1CC(=O)N(C2CCCC2)C1)N1CCN(CCn2cccc2)CC1 (stereo unspecified),-3.53,13.3,-5.45,19.8,2.82,13.5,16.9,23,3.83,13.6,-7.64
COc1ccc(CN2CCc3ncnc(C4CCOC4)c3CC2)cc1 (stereo unspecified),-3.47,5.33,-1.49,-6.97,5.41,-40.3,5.13,13.6,0,7.5,-7.3
